# ULK1 primary: blocks human autophagy kinase ULK1 | O75385 | AlphaScreen Atg13 phosphorylation by ULK1, luminescence | inhibition, % at 5.96 µM | 1.9% of 30,000 active | AID 1259251; in the data active = inhibition above about 43%;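 also: 0% = median of compound wells and 100% = no enzyme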
# ASK1 primary: human ASK1 kinase inhibition, primary screen; 0.99% of 22,000 active; inhibition, % at 7.44 µM; AlphaScreen MKK6 phosphorylation by ASK1, luminescence; Q99683; in the data active = inhibition above about 35%;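 also: 0% = median of compound wells and 100% = no enzyme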
# * hit, by the source's call; · = no result given. Hits are enriched below; roughly 2.5% of the tested compounds scored in any of these assays.
SMILES,ULK1 primary,ASK1 primary
COc1ccc(-c2nc3c(Nc4ccc(Oc5ccccc5)cc4)ncnc3n2C(C)C)cc1,-1,0
CC(C)NNC(=O)COc1ccc(Cl)cc1,-2,·
c1nc2nc(Nc3ccc(N4CCOCC4)cc3)nc(Nc3ccc(N4CCOCC4)cc3)c2[nH]1,14,20
CC(=O)c1cccc(-c2nc(NC3CC3)c3ncn(-c4ccccc4)c3n2)c1,7,5
Cc1ccc(-c2ncn(-c3ccc(Nc4nccc(-c5ccc(N)nc5)n4)cc3)n2)cn1,-26,4
c1ccc(Nc2cccc(-c3ccnc(Nc4ccc(Cc5ncn[nH]5)cc4)n3)c2)cc1,-23,22
Cc1cnc(Nc2ccc(N3CCNCC3)cc2)cc1Nc1ccccc1C(N)=O,94*,3
Cc1ncn(-c2ccc(Nc3ncc4cccc(-c5cnc6ccccc6c5)c4n3)cc2)n1,10,-8
O=C(Nc1cccc(F)c1N1CCC2(CC1)OCCO2)c1ccc(Br)o1,-9,-11
CNC(=O)c1ccccc1Nc1cc(Nc2ccc3[nH]cc(C4=CCNCC4)c3c2)ncc1C(F)(F)F,-38,28
COc1ccc(CCNC(=O)c2csc(-c3c(C)nn(C)c3C)n2)cc1,2,-10
COc1ccc2c(c1)C[C@H](C(=O)Nc1ccc(-c3cn[nH]c3)cc1OCCN(C)C)CO2,-4,-6
Cc1n[nH]c(C)c1-c1ccc2cnc(Nc3ccc(-n4cnc(N5CCOCC5)n4)cc3)nc2c1,-7,-51
Cn1ncc2cc(Nc3ncc4ccc(-c5cn[nH]c5)cc4n3)ccc21,75*,27
C=C(NC(=O)C(=C)NC(=O)c1csc(C2=NC3c4csc(n4)C4NC(=O)c5csc(n5)C(C(C)(O)C(C)O)NC(=O)C5CSC(=N5)C(=CC)NC(=O)C(C(C)O)NC(=O)c5csc(n5)C3(CC2)NC(=O)C(C)NC(=O)C(=C)NC(=O)C(C)NC(=O)C(C(C)CC)NC2C=Cc3c(C(C)O)cc(nc3C2O)C(=O)OC4C)n1)C(N)=O (centres undefined),43*,·
CC(=O)Nc1ccc(Nc2nc(Nc3ccc4ncccc4c3)nc3c2ncn3C(C)C)cc1,34,-8
COc1ccc(CCNc2nc(-c3cccc(N)c3)nc3c2ncn3C(C)C)cc1,-22,3
O=C(Nc1ccc(N2CCOCC2)cc1)c1ccnc(Nc2ccncc2)c1,49*,-22
O=C(NC1CCN(Cc2ccccc2)CC1)c1ccc2nc(NCc3cccnc3)sc2c1,1,-5
NNc1ccc(C(N)=O)nn1,10,·
CCN(CC)c1nc(Nc2ccc(N3CCOCC3)cc2)nc(N2CCC(N3CCOCC3)CC2)n1,-7,14
CNC(=O)c1ccccc1Nc1cc(Nc2ccc3c(c2)CC(=O)N3C)ncc1C(F)(F)F,84*,-5
c1ccc(CN2CCC(Nc3nc(Nc4cnccn4)nc4nc[nH]c34)CC2)cc1,24,24
COc1ccccc1OCc1nc2ccc(-c3ccnc(N)n3)cc2[nH]1,48*,-1
Cc1cnc(-c2ccc(C(=O)N3CCN(C)CC3)cc2)nc1NCCN(C(C)C)C(C)C,1,-5
SMILES,ULK1 primary,ASK1 primary
CNC(=O)c1ccccc1Nc1cc(Nc2ccc3[nH]nc(C4=CCNCC4)c3c2)ncc1C(F)(F)F,-20,-8
CCNc1nc(Nc2ccc3c(c2)OCO3)c2cc(OC)c(OC)cc2n1,-1,13
NC(CO)C(=O)NNCc1ccc(O)c(O)c1O (centres undefined),65*,·
CCN(CC)c1nc(NCCCN2CCCC2=O)nc(NCc2ccccc2)n1,-4,-4
CNC(=O)c1ccc2cnc(Nc3ccc(-n4cnc(N5CCOCC5)n4)cc3)nc2c1,50*,-45
O=C(Nc1ccc(N2CCOCC2)cc1)c1cc(N2CCc3ccccc3C2)nc2ccccc12,50*,0
COc1ccc(CCNC(=O)Cc2cn(-c3ccc(Nc4cc(OC)c(OC)c(OC)c4)nn3)c3ccccc23)cc1,-10,10
Cc1cnc(NCCCN2CCCC2=O)nc1Nc1ccc(N2CCOCC2)cc1,46*,4
COc1ccc(CCNc2nc(Nc3cccc(N(C)C)c3)nc3c2ncn3Cc2ccc(C(F)(F)F)cc2)cc1,22,30
COc1cc(Nc2cc(C)nc(Nc3cccc(N(C)C)c3)n2)cc(OC)c1OC,-19,29
c1ccc(OCCNc2nc(Nc3ccc4ncccc4c3)nc3nc[nH]c23)cc1,28,10
c1cnc2ccc(Nc3nc(NC4CC4)c4[nH]cnc4n3)cc2c1,64*,-39
Cn1cc(-c2nc(Nc3ccc(-n4cnc(N5CCOCC5)n4)cc3)ncc2Br)cn1,61*,-57
CC(=O)Nc1ccc(C(=O)Nc2cccc(C)c2N2CCC3(CC2)OCCO3)o1,7,14
CNC(=O)c1ccccc1Nc1cc(Nc2ccc3[nH]c(=O)oc3c2)ncc1C(F)(F)F,79*,-10
N#Cc1ccc(Nc2ncc(Cl)c(Nc3ccccc3C(N)=O)n2)cc1,46*,-8
CN(C)c1cccc(Nc2nc(NCCOc3ccccc3)c3[nH]cnc3n2)c1,34,18
Cc1ncn(-c2ccc(Nc3nccc(-c4ccc(C#N)c(N5CCCC5)c4)n3)cc2)n1,-9,-4
c1ccc(Nc2cc(Nc3ccc4c(c3)OCO4)ncn2)cc1,6,4
Cc1ncn(-c2ccc(Nc3nccc(-c4ccc(NS(C)(=O)=O)cc4)n3)cc2)n1,57*,6
COc1cc2nc(NCCN3CCOCC3)nc(NCCOc3ccccc3)c2cc1OC,-1,-3
CC(=O)Nc1ccc(Nc2cc(N3CCN(Cc4ccc5c(c4)OCO5)CC3)ncn2)cc1,-4,9
FC(F)(F)c1cccc(CNc2nc(N3CCc4ccccc4C3)nc3c2ncn3-c2ccsc2)c1,1,0
CNS(=O)(=O)c1ccccc1Nc1cc(Nc2ccc3c(c2)CCC(=O)N3)ncc1C(F)(F)F,90*,-40
O=C(Nc1ccc(N2CCOCC2)cc1)C1CCN(c2ccc(Nc3ccc(C(F)(F)F)cc3)nn2)CC1,25,16
SMILES,ULK1 primary,ASK1 primary
c1ccc2[nH]ccc2c1,83*,·
O=C(/C=C/c1ccccc1F)Nc1ccc2[nH]ncc2c1,-2,-17
COc1ccc(CCNC(=O)c2csc(NCc3ccc4c(c3)OCO4)n2)cc1,9,-16
CNC(=O)c1ccccc1Nc1cc(Nc2ccc(C(=O)N3CCOCC3)cn2)ncc1C(F)(F)F,86*,8
NC(Cc1ccccc1)c1nc2ccc(-c3cccc4ncccc34)cc2[nH]1 (centres undefined),-20,-17
CO/N=C(\C(=O)O)c1csc(NC(=O)CCl)n1,17,·
CCN(CC)c1nc(NCCOc2ccccc2)nc(N2CCC(N3CCOCC3)CC2)n1,-21,2
Cc1cc(-c2ccc3nc([C@H](N)Cc4cccc(F)c4)[nH]c3c2)ccn1,5,-9
c1cncc(CNc2nc(NC3CC3)c3[nH]cnc3n2)c1,-6,-4
CCN(CC)CCC(=O)N1c2ccccc2Sc2ccc(Cl)cc21,37,·
NC(=O)c1ccc(-c2ccc(C(=O)NCCc3ccc(O)cc3)s2)cc1,-4,3
O=C(NCCOc1ccccc1)c1cccc(-c2csc3ccccc23)c1,-11,-24
Cn1c(Nc2nccc(NCCN3CCOCC3)n2)nc2ccccc21,4,-4
NC(=O)c1ccccc1Nc1nc(Nc2ccc(N3CCOCC3)c(F)c2)ncc1Cl,72*,-65

# Bioassay records (PubChem)
